Records with an inconclusive call do not appear. Active and inactive are the calls of the source.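 How the source made its calls, unless noted: active means viability increase at or above a cutoff of the median across tested compounds plus 3 SD (cut at about 8.5% in these data, passing the limit was not always enough); inconclusive means some gains above the cutoff, reason not given; inactive means the rest.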
Key:
[1] = reducers of endogenous Her2 protein level, primary screen, SKBR3 breast tumor cells, AlphaScreen, ATP viability (AID 461;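 active means Her2 level under about 52% in both replicate screens, with viability over 70% of control, limit read from the data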;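 on Her2 level: lower value means less Her2 protein in the cells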;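 on viability: percent of carrier control wells set as 100% viability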); conditions: 18-24 h, measured here: SKBR3 viability, ATP luminescence, at 10 µM
[2] = target: Receptor tyrosine-protein kinase erbB-2 (Homo sapiens) (UniProt P04626); assay: as above; conditions: 18-24 h, at 10 µM, stronger effect = lower value
[3] = SK-BR-3 cell growth inhibitors, pilot screen, 24 h, human (AID 572;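 active means viability at or below 10% of carrier control in both of two separate runs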;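 further: compound exposure lasted between 18 and 24 h rather than exactly 24 h; 100% = carrier-treated control wells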); conditions: SK-BR-3 viability, CellTiter-Glo luminescence, at 10 µM, stronger effect = lower value
[4] = HUVEC growth inhibition – cell-based, human, primary screen (AID 575;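 active means viability at or below 30% in both replicate assays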;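 further: 100% = median of untreated cell wells with 0.1% DMSO on each plate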); conditions: HUVEC proliferation, CellTiter-Glo luminescence, 72 h; at 10 µM; stronger effect = lower value
[5] = growth inhibitors of H69AR lung tumor, primary screen, human, duplicate replicates (AID 580;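 active means viability at or under a set limit in both replicates, limit being median viability minus 3 SD, cut at about 48% in these data, passing the limit was not always enough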;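 further: 100% = mean luminescence of untreated wells and 0% = no signal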); conditions: H69AR lung tumor cells viability, ATP luminescence, 72 h; at 10 µM; stronger effect = lower value
[6] = reversal of MRP1-mediated doxorubicin resistance, pilot screen, H69AR cells, doxorubicin co-treatment (AID 601;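 active means viability loss from added drug above about 55%, and viability with drug at most 40%, in both replicates, limit read from the data, passing the limit was not always enough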); conditions: CellTiter-Glo, 72 h, at 10 µM; for differential viability (reversal): stronger effect = higher value
[7] = 384-well plate pilot, post-Golgi transport modulator project, inhibition of yeast transport mutant growth (AID 636; in the data active means inhibition above about 31%); conditions: absorbance 615 nm, about 18 h, stronger effect = higher value
[8] = growth suppression of yeast trafficking mutant, preliminary HTS, modulators of trafficking downstream of Golgi apparatus project, 1536-format plate, OD 615 nm (AID 637; in the data active means inhibition above about 30%); conditions: yeast transport mutant growth, absorbance 615 nm, 18 h; stronger effect = higher value
[9] = OD615 S. cerevisiae growth inhibition, permissive medium, pilot counter-assay, permissive growth control for S. cerevisiae lifespan shortening project (AID 705;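 active means growth inhibition above 25% in both replicates, a cutoff set 3 SD above the mean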); conditions: OD615, 24 h, at 10 µM, stronger effect = higher value
[10] = Restrictive medium S. cerevisiae growth inhibition, OD615, pilot screen of yeast lifespan reduction project, restrictive growth control (AID 706;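 active means growth inhibition above a set limit, 3 SD over mean compound inhibition, in both replicates, cut at about 43% in these data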;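 further: modified DeaD lifespan yeast strain shifted to restrictive glucose medium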); conditions: OD615, 48 h, at 10 µM, stronger effect = higher value
[11] = viability gain of MRP-1-high H69AR cells under doxorubicin, pilot screen, MRP-1 activator project, CellTiter-Glo, duplicate (AID 807); conditions: H69AR viability with doxorubicin, CellTiter-Glo luminescence; at 10 µM; stronger effect = higher value;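 further: compound pretreatment 18-22 h then 72 h combined with doxorubicin; 0% = doxorubicin alone and 100% = vehicle without doxorubicin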
[12] = growth suppression of beta-catenin knockout HCT116, pilot screen, human colon tumor cells (AID 823;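 active means cell viability at or below a set limit in both duplicate runs, the limit being the all-compound median minus 4 SD, cut at about 23% in these data, passing the limit was not always enough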;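 further: 0% = wells killed by 20 µM Hyamine and 100% = untreated DMSO cell wells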); conditions: CellTiter-Glo, 60 h, at 10 µM, stronger effect = lower value
[13] = growth suppression of PTEN-deleted HCT116, pilot screen, cell-based, HCT116 clonal line, CellTiter-Glo (AID 824;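 active means viability at or below 27.92% in each of two runs, the all-compound median minus 4 SD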;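 further: 0% = 20 µM Hyamine control and 100% = vehicle cell control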); conditions: 60 h, at 10 µM, stronger effect = lower value
[14] = inhibitors of the yeast RAM network, pilot screen, dse1pr::URA3 reporter, 5-FOA selection (AID 869;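 active means inhibition over a set limit, the all-compound mean plus 3 SD, in both replicate runs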;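 further: 0% = DMSO wells with no growth and 100% = 10 µM 1-NA-PP1 with full growth; RAM network block rescues cells from 5-FOA so hits raise OD615 growth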); conditions: S. cerevisiae dse1pr::URA3 5-FOA growth, OD615, 2 d; at 10 µM; stronger effect = higher value; strain carries analog-sensitive mutant Cbk1 kinase
[15] = RAM signaling pathway blockade in yeast – S. cerevisiae, Pdr1DBD-CYC8 efflux-inhibited sensitized strain, primary screen (AID 1298;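 active means RAM network inhibition above 8.4% in each of two replicates, 3 SD over the compound average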;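 further: 0% = DMSO untreated cells without growth and 100% = 10 µM 1-NA-PP1 full growth; higher means more yeast growth rescued from 5-FOA killing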); conditions: S. cerevisiae cbk1-as DSE1-URA3 strain, 5-FOA growth OD615, 2 d; at 50 µM; stronger effect = higher value
[16] = H69AR cells + 2 uM doxorubicin, measured here: viability with 2 uM doxorubicin, stronger effect = lower value
[17] = H69AR cells, compound alone cytotoxicity

Sequence of Receptor tyrosine-protein kinase erbB-2 (Homo sapiens) (P04626 whole entry, looked up): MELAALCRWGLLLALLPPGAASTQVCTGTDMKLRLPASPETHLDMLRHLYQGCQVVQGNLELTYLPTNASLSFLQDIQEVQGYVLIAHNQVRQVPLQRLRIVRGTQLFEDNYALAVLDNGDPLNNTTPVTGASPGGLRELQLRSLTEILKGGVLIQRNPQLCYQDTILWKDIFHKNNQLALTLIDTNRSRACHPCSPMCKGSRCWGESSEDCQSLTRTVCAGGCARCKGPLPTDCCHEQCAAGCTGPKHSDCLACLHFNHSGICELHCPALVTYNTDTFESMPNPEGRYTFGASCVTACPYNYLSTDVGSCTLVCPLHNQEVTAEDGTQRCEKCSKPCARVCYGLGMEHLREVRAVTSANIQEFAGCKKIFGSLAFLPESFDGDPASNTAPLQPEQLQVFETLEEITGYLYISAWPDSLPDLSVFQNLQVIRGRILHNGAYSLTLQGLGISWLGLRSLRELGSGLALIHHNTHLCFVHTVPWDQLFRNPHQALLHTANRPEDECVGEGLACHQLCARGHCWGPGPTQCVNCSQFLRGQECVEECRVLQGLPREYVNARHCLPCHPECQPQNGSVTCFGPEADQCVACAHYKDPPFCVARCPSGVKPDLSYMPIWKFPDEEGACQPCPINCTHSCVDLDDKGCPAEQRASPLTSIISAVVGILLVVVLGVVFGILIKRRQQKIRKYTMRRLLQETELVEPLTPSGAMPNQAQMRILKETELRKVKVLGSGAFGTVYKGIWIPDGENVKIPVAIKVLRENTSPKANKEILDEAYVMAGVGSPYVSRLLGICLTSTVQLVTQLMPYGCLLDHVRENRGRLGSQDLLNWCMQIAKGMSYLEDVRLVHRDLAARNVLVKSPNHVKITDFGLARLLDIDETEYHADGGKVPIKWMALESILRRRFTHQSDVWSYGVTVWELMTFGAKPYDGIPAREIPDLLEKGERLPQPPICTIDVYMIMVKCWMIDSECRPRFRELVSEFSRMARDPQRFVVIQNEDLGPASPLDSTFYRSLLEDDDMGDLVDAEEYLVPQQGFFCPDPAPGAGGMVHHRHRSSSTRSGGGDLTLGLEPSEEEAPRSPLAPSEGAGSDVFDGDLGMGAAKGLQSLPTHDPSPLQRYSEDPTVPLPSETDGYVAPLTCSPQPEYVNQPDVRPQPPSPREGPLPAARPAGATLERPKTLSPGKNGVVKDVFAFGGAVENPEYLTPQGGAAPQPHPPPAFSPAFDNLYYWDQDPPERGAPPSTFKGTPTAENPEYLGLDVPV

Row | SMILES | viability [1] | Her2 level [2] | viability [3] | viability [4] | viability [5] | differential viability (reversal) ([6]; H69AR cells + 2 uM doxorubicin) | viability [6, 16] | viability [6, 17] | inhibition [7] | inhibition [8] | growth inhibition [9] | growth inhibition [10] | viability increase [11] | viability [12] | viability [13] | inhibition [14] | RAM network inhibition [15]
1 | COc1ccc2c(c1OC)C(=O)OC2CC(=O)c1ccc(O)cc1 (stereo not given) | 100% | 111% (inactive) | 100% (inactive) | 106% (inactive) | 87.3% (inactive) | -3.06% (inactive) | 90.4% | 87.3% | 1.3% (inactive) | -4.17% (inactive) | -11.6% (inactive) | -10.6% (inactive) | -0.29% (inactive) | 102% (inactive) | 107% (inactive) | 0.365% (inactive) | 4.28% (inactive)
2 | CC1CCc2nn(CC(=O)NCCN3CCOCC3)cc2C1 (stereo not given) | 101% | 113% (inactive) | 101% (inactive) | 98.6% (inactive) | 89.4% (inactive) | -8.26% (inactive) | 97.7% | 89.4% | -2.44% (inactive) | -2.33% (inactive) | 2.41% (inactive) | 6.26% (inactive) | 0.93% (inactive) | 108% (inactive) | 101% (inactive) | 0.965% (inactive) | 4.43% (inactive)
3 | CC1=C(C(=O)Nc2ccccc2)C(c2ccccn2)n2nc(CCCO)nc2N1 (stereo not given) | 94.5% | 105% (inactive) | 94.5% (inactive) | 101% (inactive) | 95.6% (inactive) | 1.47% (inactive) | 94.1% | 95.6% | -5.73% (inactive) | -3.33% (inactive) | -14.1% (inactive) | -8.68% (inactive) | -0.39% (inactive) | 96.3% (inactive) | 92.9% (inactive) | 1.56% (inactive) | 5.48% (inactive)
4 | CC1CCc2nn(CC(=O)NCc3ccc4c(c3)OCO4)cc2C1 (stereo not given) | 86.5% | 88% (inactive) | 86.5% (inactive) | 90.7% (inactive) | 100% (inactive) | 9.8% (inactive) | 90.6% | 100% | -2.93% (inactive) | 2.79% (inactive) | -0.315% (inactive) | -4.54% (inactive) | -0.84% (inactive) | 108% (inactive) | 94.5% (inactive) | -0.525% (inactive) | 1.68% (inactive)
5 | CCC(C)NC(=O)CS(=O)(=O)Cc1nc(-c2cccc(OC)c2)oc1C (stereo not given) | 80.5% | 98% (inactive) | 80.5% (inactive) | 97.6% (inactive) | 91.4% (inactive) | -8.61% (inactive) | 100% | 91.4% | -2% (inactive) | -0.66% (inactive) | 3.02% (inactive) | 9.5% (inactive) | 0.02% (inactive) | 91.9% (inactive) | 93.5% (inactive) | 0.02% (inactive) | 3.92% (inactive)
6 | COc1cccc(C2CC(c3ccc(C)cc3)n3nc(N)nc3N2)c1 (stereo not given) | 104% | 112% (inactive) | 104% (inactive) | 95.3% (inactive) | 98.2% (inactive) | -7.23% (inactive) | 105% | 98.2% | -4.1% (inactive) | 3.5% (inactive) | 0.34% (inactive) | 9.55% (inactive) | -1.45% (inactive) | 103% (inactive) | 98.6% (inactive) | -0.18% (inactive) | 7.85% (inactive)
7 | CC1=C(C(=O)Nc2cccnc2)C(c2ccc(C(C)C)cc2)n2ncnc2N1 (stereo not given) | 89.5% | 105% (inactive) | 89.5% (inactive) | 103% (inactive) | 97.8% (inactive) | 26.7% (inactive) | 71.1% | 97.8% | -2.13% (inactive) | -2.83% (inactive) | -9.26% (inactive) | -12.1% (inactive) | -3.03% (inactive) | 96.6% (inactive) | 102% (inactive) | 0.44% (inactive) | 1.4% (inactive)
8 | CC1CN(c2ccc(Oc3ccccc3)cc2)c2nc3c(c(=O)n(CC(N)=O)c(=O)n3C)n2C1 (stereo not given) | 107% | 101% (inactive) | 107% (inactive) | 77.5% (inactive) | 79.1% (inactive) | 4.74% (inactive) | 74.4% | 79.1% | -4.67% (inactive) | -5.17% (inactive) | -3.86% (inactive) | 6.34% (inactive) | -3.54% (inactive) | 104% (inactive) | 94.4% (inactive) | 2.65% (inactive) | 6.01% (inactive)
9 | O=C(C1CCCN1S(=O)(=O)c1cccc2cccnc12)N1CCn2c1nc1ccccc12 (stereo not given) | 100% | 84.5% (inactive) | 100% (inactive) | 64.9% (inactive) | 94.1% (inactive) | 1.47% (inactive) | 92.6% | 94.1% | 0.9% (inactive) | 4.67% (inactive) | -4.09% (inactive) | 4.54% (inactive) | 0.79% (inactive) | 97.4% (inactive) | 101% (inactive) | 0.235% (inactive) | 1.58% (inactive)
10 | Cn1c(=O)oc2cc(S(=O)(=O)N3CCCC(C(=O)NCC4COc5ccccc5O4)C3)ccc21 (stereo not given) | 77% | 79.5% (inactive) | 77% (inactive) | 83.6% (inactive) | 94% (inactive) | 3.15% (inactive) | 90.9% | 94% | 0.8% (inactive) | -2.79% (inactive) | -11.9% (inactive) | -20.4% (inactive) | 3.09% (inactive) | 86% (inactive) | 90.4% (inactive) | 0.04% (inactive) | 4.73% (inactive)
11 | COc1ccc(N2CCN(CCCNS(=O)(=O)c3c(C)noc3/C=C/N(C)C)CC2)cc1 | 99.5% | 94.5% (inactive) | 99.5% (inactive) | 83.1% (inactive) | 92.9% (inactive) | 0.17% (inactive) | 92.8% | 92.9% | -7.33% (inactive) | -4.43% (inactive) | -4.88% (inactive) | 12% (inactive) | -2.75% (inactive) | 81% (inactive) | 83.7% (inactive) | 1.67% (inactive) | 7% (inactive)
12 | CCN(CC)CCn1c(=N)n(CCO)c2ccccc21 | 94.5% | 94% (inactive) | 94.5% (inactive) | 107% (inactive) | 101% (inactive) | 8.55% (inactive) | 92.9% | 101% | -5.32% (inactive) | 2.33% (inactive) | 0.615% (inactive) | 1.18% (inactive) | -0.4% (inactive) | 101% (inactive) | 97.5% (inactive) | 0.605% (inactive) | 4.92% (inactive)
13 | CC(C)Cc1nnc(NS(=O)(=O)c2ccc(Cl)cc2)s1 | 91.5% | 98% (inactive) | 91.5% (inactive) | 90.1% (inactive) | 90% (inactive) | -4.72% (inactive) | 94.7% | 90% | -4.53% (inactive) | -0.5% (inactive) | -22.6% (inactive) | 3.6% (inactive) | 2.68% (inactive) | 99.2% (inactive) | 96.7% (inactive) | 1.43% (inactive) | 4.53% (inactive)
14 | COc1c(S(=O)(=O)n2nc(C)cc2C)ccc(Cl)c1Cl | 98% | 101% (inactive) | 98% (inactive) | 101% (inactive) | 98% (inactive) | -1.02% (inactive) | 99% | 98% | -2.76% (inactive) | 2.33% (inactive) | -5.31% (inactive) | 8.94% (inactive) | 1.75% (inactive) | 95.8% (inactive) | 86.2% (inactive) | 1.5% (inactive) | 2.6% (inactive)
15 | CN1CCN(Cc2nc3c(c(=O)n(C)c(=O)n3C)n2Cc2ccccc2Cl)CC1 | 80.5% | 97.5% (inactive) | 80.5% (inactive) | 86.5% (inactive) | 86.9% (inactive) | 7.12% (inactive) | 79.8% | 86.9% | -5.07% (inactive) | -2.17% (inactive) | -5.17% (inactive) | -14.4% (inactive) | -2.56% (inactive) | 91.8% (inactive) | 91.3% (inactive) | 1.5% (inactive) | 4.45% (inactive)
16 | O=C(CCN1C(=O)c2ccccc2C1=O)NCCN1CCOCC1 | 105% | 119% (inactive) | 105% (inactive) | 86.3% (inactive) | 95.3% (inactive) | -5.16% (inactive) | 101% | 95.3% | 1.95% (inactive) | -9.5% (inactive) | -11.9% (inactive) | -6.59% (inactive) | 0.61% (inactive) | 93.8% (inactive) | 104% (inactive) | 0.42% (inactive) | 2.35% (inactive)
17 | CC1(C)C(c2ccccc2)=NC(c2ccccc2)N1O (stereo not given) | 86.5% | 82% (inactive) | 86.5% (inactive) | 98% (inactive) | 91.4% (inactive) | 8.36% (inactive) | 83% | 91.4% | -0.78% (inactive) | -9% (inactive) | -0.065% (inactive) | -4.8% (inactive) | -1.73% (inactive) | 95.6% (inactive) | 96.5% (inactive) | 0.165% (inactive) | 3.18% (inactive)
18 | O=C(c1cccs1)N1CCc2ccccc21 | 110% | 82% (inactive) | 110% (inactive) | 83% (inactive) | 94% (inactive) | 14.6% (inactive) | 79.5% | 94% | -5.47% (inactive) | 0.97% (inactive) | 1.98% (inactive) | 1.57% (inactive) | -1.9% (inactive) | 96.3% (inactive) | 95.8% (inactive) | 1.48% (inactive) | 1.66% (inactive)
19 | Cn1cc(Cl)c(C(=O)NC2CCCC2)n1 | 83.5% | 118% (inactive) | 83.5% (inactive) | 108% (inactive) | 105% (inactive) | 14.1% (inactive) | 91.3% | 105% | -5.07% (inactive) | 5.5% (inactive) | -12.3% (inactive) | -8.69% (inactive) | -0.89% (inactive) | 104% (inactive) | 103% (inactive) | 1.5% (inactive) | 2.86% (inactive)
20 | Cc1cccc(-n2ncc3c(NCCCO)ncnc32)c1 | 95.5% | 118% (inactive) | 95.5% (inactive) | 86.4% (inactive) | 88.3% (inactive) | 7.59% (inactive) | 80.7% | 88.3% | 2.4% (inactive) | -2.5% (inactive) | -12.1% (inactive) | -8.93% (inactive) | 0.27% (inactive) | 112% (inactive) | 104% (inactive) | 0.64% (inactive) | -0.67% (inactive)
